Here are results for twelve compounds from PubChem BioAssay (NCATS).

Experiment [1] in a line: qHTS of pediatric cancer cell lines to identify multiple opportunities for drug repurposing: Primary screen for DAOY cells (AID 1347090). Also: nearly all actives have a fitted effect of over 55% in size. The gist of the method: (§1)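 Viability measured as metabolically active cells via CellTiter-Glo luminescence following 48 hours of compound exposure, 11-point dilutions in confirmatory testing. 500-1,000 cells/well plated 5 hours before dosing; controls were DMSO and 2.3 µM bortezomib.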
A general note: Quantitative high-throughput screening tests each substance at several concentrations.

Experiment [2] is described as follows: qHTS of pediatric cancer cell lines to identify multiple opportunities for drug repurposing: Primary screen for SJ-GBM2 cells (AID 1347091). In short, it runs like this:
as §1

Experiment [3] can be described thus: qHTS of pediatric cancer cell lines to identify multiple opportunities for drug repurposing: Primary screen for A673 cells (AID 1347092). Also: nearly all actives have a fitted effect of over 45% in size. The gist of the method: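 Cells are plated, rested 5 h, dosed by pintool, incubated 48 h, then lysed with CellTiter-Glo and read by luminescence. DMSO is the neutral control; bortezomib at 2.3 uM final is the positive control.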

Experiment [4] is described as follows: qHTS of pediatric cancer cell lines to identify multiple opportunities for drug repurposing: Primary screen for SK-N-MC cells (AID 1347093). In short, it runs like this: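 Metabolically active cells were quantified by ATP-dependent luminescence (CellTiter-Glo, 15 min at room temperature) following 48 h treatment. Cells had been plated at 500-1,000 per well and settled for 5 h beforehand.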

Experiment [5] is described as follows: qHTS of pediatric cancer cell lines to identify multiple opportunities for drug repurposing: Primary screen for BT-37 cells (AID 1347094). In short, it runs like this:
(§2)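 Readout: CellTiter-Glo luminescence, 48 h treatment. Controls DMSO (neutral) and bortezomib 2.3 µM final (positive). Potency and efficacy taken from primary-screen concentration-response curves.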

Experiment [6] can be described thus: qHTS of pediatric cancer cell lines to identify multiple opportunities for drug repurposing: Primary screen for NB-EBc1 cells (AID 1347095). The gist of the method: as §2
The nature of experiment [7]: qHTS of pediatric cancer cell lines to identify multiple opportunities for drug repurposing: Primary screen for Saos-2 cells (AID 1347097). Also: nearly all actives have a fitted effect of over 40% in size. The gist of the method: as §2
Experiment [8] can be described thus: qHTS of pediatric cancer cell lines to identify multiple opportunities for drug repurposing: Primary screen for NB1643 cells (AID 1347099). Also: nearly all actives have a fitted effect of over 50% in size. The gist of the method: as §2
Experiment [9] can be described thus: qHTS of pediatric cancer cell lines to identify multiple opportunities for drug repurposing: Primary screen for BT-12 cells (AID 1347101). Also: nearly all actives have a fitted effect of over 25% in size. The gist of the method: (§3)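 Cells (500-1,000/well) rested 5 h, then received compounds for 48 h; metabolically active cells were measured by CellTiter-Glo luminescence. Final concentrations spanned up to 46 µM (MIPE, 11-point) or 0.59 nM-46 µM (NPC, 8-point) in primary screens, 11-point in follow-ups.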

Experiment [10] in a line: qHTS of pediatric cancer cell lines to identify multiple opportunities for drug repurposing: Primary screen for Rh18 cells (AID 1347102). Also: nearly all actives have a fitted effect of over 65% in size. In short, it runs like this:
(§4)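 Viability after 48 h compound treatment at 37C, 500-1,000 cells/well, read as ATP luminescence with CellTiter-Glo. Primary screens used 11-point (MIPE, 0.78 nM-46 µM) or 8-point (NPC, 0.59 nM-46 µM) final concentrations; follow-up screens used 11-point dilutions.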

A short description of experiment [11]: qHTS of pediatric cancer cell lines to identify multiple opportunities for drug repurposing: Primary screen for OHS-50 cells (AID 1347103). Also: nearly all actives have a fitted effect of over 40% in size. The gist of the method:
as §3

Experiment [12] is described as follows: qHTS of pediatric cancer cell lines to identify multiple opportunities for drug repurposing: Primary screen for RD cells (AID 1347104). Also: nearly all actives have a fitted effect of over 55% in size. In short, it runs like this: as §2
Experiment [13] is described as follows: qHTS of pediatric cancer cell lines to identify multiple opportunities for drug repurposing: Primary screen for SK-N-SH cells (AID 1347098). Also: nearly all actives have a fitted effect of over 65% in size. The gist of the method: as §3
A short description of experiment [14]: qHTS of pediatric cancer cell lines to identify multiple opportunities for drug repurposing: Primary screen for LAN-5 cells (AID 1347100). The gist of the method:
as §4

Experiment [15] is described as follows: qHTS of pediatric cancer cell lines to identify multiple opportunities for drug repurposing: Primary screen for U-2 OS cells (AID 1347096). Also: nearly all actives have a fitted effect of over 50% in size. In short, it runs like this: as §4

Results filed as inconclusive are left out. Active and inactive are the calls of the source. Calls follow the shape of the dose curve; as a rule, active = well fitted curve in the direction sought with a large enough effect; inconclusive = small, poorly fitted or top-dose-only effect, or another doubt; inactive = no such curve, though single readings can be large; an effect the other way counts as inactive or inconclusive.
Potency is read from the fitted curve at half-maximal effect.

For the compound `Cc1ccc(C(N)=O)cc1Nc1nccc(-c2cn(C(C)C)c3cnccc23)n1`, the Potency in [1] is 11.8 µM (active); in experiment [2], 7.43 µM (active); in [3], 3.72 µM (active); in experiment [4] it was 5.9 µM (active); in [5] it was 9.68 µM (active); in experiment [6], 4.18 µM (active). For the same compound, the Potency in experiment [7] was 4.69 µM (active); in experiment [9], 6.85 µM (active); in [11] it was 9.68 µM (active); in experiment [12] it was 16.6 µM (active). Further, the Potency result in experiment [8] and in [10] was “inactive” in each case.

On to `Cc1cc(Nc2ncnc3ccc(-c4ccc(CNCCS(C)(=O)=O)o4)cc23)ccc1Oc1ccn2ncnc2c1`, for which the Potency in experiment [1] is 9.35 µM (active); in experiment [2] it was 5.26 µM (active); in experiment [3], 0.235 µM (active); in experiment [4], 4.18 µM (active); in experiment [5], 6.11 µM (active); in [7], 2.09 µM (active). The Potency in experiment [13] is 21.5 µM (active); in experiment [8], 16.6 µM (active); in experiment [9] it was 6.85 µM (active); in experiment [10], 20.9 µM (active); in experiment [11] it was 1.22 µM (active); in [12] it was 16.6 µM (active).

As to `CC(C)(O)CCc1ccc(OCc2cc(-c3cccc(OC(F)F)c3)c3ncccc3c2)cc1`, the Potency result in experiment [1], in [2], in experiment [3], in experiment [5], in experiment [6] and in [7] was “inactive” in each case. Besides, the Potency result in experiment [14], in experiment [9] and in [10] was “inactive” throughout. For the same compound, the Potency in experiment [8] is 18.7 µM (active).

With `Cn1c2ccccc2c2c3c(c4c5ccccc5n(CCC#N)c4c21)CNC3=O`, the Potency in experiment [1] is 5.9 µM (active); in experiment [2], 0.59 µM (active); in [3], 0.935 µM (active); in experiment [5] it was 7.69 µM (active); in experiment [7], 0.935 µM (active); in experiment [13] it was 5.41 µM (active). Besides, the Potency is 1.87 µM (active) in experiment [8], 5.9 µM (active) in experiment [14] and 5.44 µM (active) in [11].

Consider `COc1ccc(CC2SC(=O)NC2=O)cc1C(=O)NCc1ccc(C(F)(F)F)cc1` (centres undefined), for which the Potency result in [1], in experiment [2], in [3], in [5], in [15] and in [7] was “inactive” throughout. Besides, the Potency entry in experiment [13], in experiment [10], in experiment [11] and in experiment [12] was “inactive” each time.

Take `CC1=C(CO)C(=O)O[C@@H]([C@@H](C)[C@H]2CC[C@H]3[C@@H]4C[C@H]5O[C@]56[C@@H](O)C=CC(=O)[C@]6(C)[C@@H]4CC[C@]23C)C1`: the Potency was 0.743 µM (active) in experiment [1]; 0.372 µM (active) in experiment [2]; 0.372 µM (active) in [3]; 0.132 µM (active) in experiment [4]; 2.17 µM (active) in experiment [5]; 0.469 µM (active) in [6]. The Potency in experiment [13] is 3.41 µM (active); in experiment [8], 0.132 µM (active); in experiment [14], 0.187 µM (active); in experiment [9] it was 0.769 µM (active); in experiment [11] it was 4.85 µM (active); in [12], 0.418 µM (active).

With `Nc1cccc(-c2cc3c(Oc4cccc(O)c4)ncnc3[nH]2)c1`, the Potency in [1] is 7.43 µM (active); in [2] it was 20.9 µM (active); in experiment [3] it was 14.8 µM (active); in experiment [4], 1.05 µM (active); in [7], 1.87 µM (active); in experiment [13], 3.04 µM (active). Further, the Potency is 20.9 µM (active) in experiment [8], 11.8 µM (active) in experiment [14], 11.8 µM (active) in [10] and 9.35 µM (active) in experiment [12]. Moreover, the Potency result in [15] is “inactive”.

Consider `COc1cc2c(Oc3ccc4[nH]c(C)cc4c3F)ncnc2cc1OCCCN1CCCC1`, for which the Potency in [1] was 18.7 µM (active); in experiment [2], 6.62 µM (active); in experiment [3], 18.7 µM (active); in experiment [5] it was 24.3 µM (active); in experiment [6], 4.18 µM (active); in [7], 29.6 µM (active). Besides, the Potency in [13] was 7.64 µM (active); in [14], 20.9 µM (active); in experiment [9], 24.3 µM (active); in [11], 30.6 µM (active). The Potency entry in [15] was “inactive”.

For the compound `OCCCNc1cc(-c2ccnc(Nc3cccc(Cl)c3)n2)ccn1`, the Potency in experiment [1] is 0.187 µM (active); in experiment [2], 0.0833 µM (active); in experiment [3] it was 0.0469 µM (active); in experiment [4], 0.105 µM (active); in experiment [5], 0.243 µM (active); in [6], 0.0935 µM (active). The Potency was 0.148 µM (active) in experiment [7], 0.193 µM (active) in [9], 0.153 µM (active) in [11] and 0.235 µM (active) in experiment [12].

For the compound `Cc1cc(Nc2cc(N3CCN(C)CC3)nc(C=Cc3ccccc3)n2)n[nH]1`, the Potency in experiment [1] is 42.9 µM (active); in experiment [2], 13.6 µM (active); in experiment [3], 10.8 µM (active); in experiment [5], 44.4 µM (active); in experiment [6], 4.29 µM (active); in experiment [15], 34 µM (active). Further, the Potency in [7] is 3.03 µM (active); in experiment [13], 3.5 µM (active); in [8] it was 34 µM (active); in [14], 0.679 µM (active); in experiment [9] it was 7.89 µM (active); in experiment [10], 3.82 µM (active). The Potency in experiment [11] was 2.22 µM (active); in experiment [12], 21.5 µM (active).

Regarding `Cc1cc(Nc2cc(NC(=O)c3c(Cl)cccc3Cl)ccn2)nc(N)n1`, the Potency is 1.48 µM (active) in [1]; 0.59 µM (active) in [2]; 1.18 µM (active) in experiment [3]; 0.544 µM (active) in [5]; 0.332 µM (active) in experiment [6]; 18.7 µM (active) in [15]. Moreover, the Potency is 1.05 µM (active) in experiment [7]; 6.07 µM (active) in experiment [13]; 11.8 µM (active) in experiment [8]; 1.87 µM (active) in experiment [14]; 0.544 µM (active) in experiment [9]; 8.63 µM (active) in [11]. Besides, the Potency in experiment [12] was 0.935 µM (active).

`Cc1c(CN2CCN(S(C)(=O)=O)CC2)sc2c(N3CCOCC3)nc(-c3cnc(N)nc3)nc12`: the Potency in experiment [1] is 0.118 µM (active); in experiment [2], 0.0469 µM (active); in [3], 0.187 µM (active); in experiment [4], 0.0047 µM (active); in [5] it was 0.193 µM (active); in experiment [7], 0.332 µM (active). Further, the Potency is 1.92 µM (active) in experiment [13], 0.0264 µM (active) in experiment [14], 0.105 µM (active) in experiment [10] and 0.0097 µM (active) in [11].
